Sampled rows, rich in hits. Any-hit rate of the full collection: about 7.9%.
HT1080-NT tox – qHTS for induction of synthetic lethality in tumor cells producing 2HG: qHTS for the HT-1080-NT fibrosarcoma cell line; HT-1080-NT fibrosarcoma viability, CellTiter-Glo ATP luminescence, 48 h; AID 686970, 2013; actives 1.6% (n = 360,000); Potency, µM (doses to about 46.1 µM), for inactives: top-dose activity, negative = less viability, most hits filed as cytotoxic;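 also: NT is the 2HG producing partner of a matched IDH1 knockdown line; 0% = DMSO-treated cells and -100% = media-only wells without cells; nearly all actives have a fitted effect of over 55% in size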
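HT-1080-NT fibrosarcoma cells (2HG-overproducing), 750 cells/well in RPMI with 5% FBS, dosed after 2 h and incubated 48 h at 37C. CellTiter-Glo luminescence normalized to DMSO and no-cell wells; concentration-response curves fitted and classed.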
SW480 rerep – A quantitative high throughput screen for small molecules that induce DNA re-replication in SW480 colon adenocarcinoma cells. SW480 DNA re-replication, Hoechst DNA content imaging, 48 h. Potency, µM (series often up to 46.1 µM), for inactives: at the highest dose re-replication activation, usual class: activators. actives 1.8% (n = 340,000); also: % of control where 0% means no effect; nearly all actives have a fitted effect of over 55% in size
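Per well, 250 cells were exposed to pinned compound for 48 hr. Nuclear DNA was visualised with Hoechst (40 min, 37 C) and total object intensity recorded by fluorescence scanning.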
KB-V1 MDR tox – qHTS assay for MDR1-selective chemotherapeutics: Primary screen using the drug-selected MDR subline cells KB-V1; KB-V1 MDR cells viability, CellTiter-Glo, 72 h; Potency, µM (highest dose often 46.1 µM), usual class: cytotoxic; actives 3.4% (n = 400,000); also: % is scaled to controls: 0 for no effect and ±100 for the full control effect; nearly all actives have a fitted effect of over 60% in size
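Compound-treated KB-V1 multidrug-resistant cells, 72 h, 37 degrees C; viability by CellTiter-Glo. Fitted qHTS curves give the values.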
HT1080 IDH1KD tx – qHTS for induction of synthetic lethality in tumor cells producing 2HG: qHTS for the HT-1080-IDH1KD cell line; actives 2% (n = 360,000); Potency, µM (top dose mostly 46.1 µM), inactives show at the top dose activity, negative = toxicity, actives largely listed as cytotoxic; HT-1080 IDH1 knockdown viability, ATP luminescence, 48 h;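 also: 0% = DMSO wells and -100% = cell-free medium wells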
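In this qHTS, HT-1080 cells depleted of IDH1 are exposed for 48 h at 37 °C to compound titrations. Toxicity is scored from CellTiter-Glo luminescence, with DMSO as full viability and medium alone as none.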
MCF10A rereplic – A quantitative high throughput screen for small molecules that induce DNA re-replication in MCF 10a normal breast cells | MCF 10A DNA re-replication, Hoechst nuclear intensity, 48 h | Potency, µM (highest dose often 46.1 µM), inactives show at the highest dose activity, positive = re-replication, actives largely listed as activators | actives 2.9% (n = 350,000) | AID 624296, 2012; also: % of control where 0% means no effect; nearly all actives have a fitted effect of over 50% in size
KB-3-1 cytotox – qHTS assay for MDR1-selective chemotherapeutics: Primary screen using the parental adenocarcinoma cell KB-3-1. Potency, µM (top dose mostly 46.1 µM), hits mostly cytotoxic. KB-3-1 viability, CellTiter-Glo ATP luminescence, 72 h. actives 1.4% (n = 400,000); also: % is scaled to controls: 0 for no effect and ±100 for the full control effect; nearly all actives have a fitted effect of over 60% in size
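Multi-concentration cytotoxicity screen in KB-3-1 cells grown in DMEM lacking phenol red with 10% FBS. After 72 h at 37 °C with compound, ATP-dependent luminescence was recorded.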
An asterisk follows results filed as active; i = inactive; ? = inconclusive; · = no result shown; [ ] = dose if it differs, or a comment. Calls follow the shape of the dose curve; as a rule, active = well fitted curve in the direction sought with a large enough effect; inconclusive = small, poorly fitted or top-dose-only effect, or another doubt; inactive = no such curve, though single readings can be large; an effect the other way counts as inactive or inconclusive. Potency is read from the fitted curve at half-maximal effect.

SMILES | HT1080-NT tox | SW480 rerep | KB-V1 MDR tox | HT1080 IDH1KD tx | MCF10A rereplic | KB-3-1 cytotox
COc1cc(CCNC2=CC(=O)c3ncccc3C2=O)ccc1O | ? | 14.6µM* | 7.31µM* | 14.6µM* | ? | 5.8µM*
O=C(Nc1ccc(OC(F)F)c(Cl)c1)Nc1ccc2c(c1)OCO2 | -24.3% | -4.3% | ? | ? | ? | ?
O=C(CNC(=O)c1ccco1)N/N=C/c1cc(Br)ccc1O | ? | ? | ? | 25.9µM* | ? | ?
COCCCN=C1NN=C(c2cc(C)n(-c3ccccc3)c2C)CS1 | 6.6% | ? | i | 12.8% | ? | i
NC(=O)C1CCN(c2nccc(-c3ccc4c(c3)OCCO4)n2)CC1 | · | · | ? | · | · | 9.2µM*
O=C(Nc1nc2c(s1)CCCC2)c1cccnc1 | -10.7%[9.24 µM] | -11.0% | ? | 4.0% | -6.3% | i
COC(=O)c1ccc(Cn2c(SCc3ccccc3F)nc3ccncc32)cc1 | · | · | i | · | · | i
O=[N+]([O-])c1ccc(Oc2cccc3cccnc23)c([N+](=O)[O-])c1 | ? | ? | 20.6µM* | 23.1µM* | 20.6µM* | i
CCCCCCCCCCCCCCCCCC[N+](C)(C)CCC[Si](OC)(OC)OC | · | -1.8% | · | · | 8.8% | ·
Cc1cccnc1C(NC(=O)C1CCN(Cc2ccccc2)CC1)c1ccc(F)cc1 (stereo unspecified) | -36.9% | · | ? | -27.8% | · | ?
Nc1ccccc1N1C(=O)c2cccc3cccc(c23)C1=O | -3.5% | 18.4µM* | ? | -2.1% | 8.2µM* | i
CC(C)CCNC(=O)CCCOc1cc(=O)n(C)c2ccccc12 | 9.7% | -5.7% | 13µM* | 12.8% | ? | i
COc1ccccc1NC(=O)Nc1nc(C(N)C2CCCCC2)cs1 (stereo unspecified) | 16.4µM* | · | i | ? | · | i
O=C(COc1ccc2ccccc2c1Br)N1CCN(c2ccccn2)CC1 | -8.7% | ? | 23.1µM* | -14.5% | 96.6% | ?
Cc1ccc(NC(=O)CSCC(=O)N(C)Cc2ccc(Cl)c(Cl)c2)cc1 | -9.6% | -5.2% | 18.4µM* | 1.5% | 2.0% | i
C/C(=N\OCC(=O)N/N=C/c1ccc(C)cc1O)c1cccs1 | -17.9% | 6.51µM* | ? | -0.4% | 4.11µM* | i
CCc1cccc(C)c1NC(=O)CN1C(=O)c2ccccc2Sc2ncccc21 | · | · | i | · | · | i
CCOc1ccc2[nH]c(=O)c(CN(Cc3ccco3)Cc3nnnn3Cc3ccccc3)cc2c1 | 4.3% | -0.6% | ? | -29.6% | ? | i
Cc1cc(Cl)c(S(=O)(=O)NC2CCCC2)cc1OCC(=O)NC1CCCCC1 | -0.9% | 13.9% | i | 20µM* | 16.6% | ?
CCCCCn1c(=O)[nH]c2cc(C(=O)N3CCN(c4cccc(C(F)(F)F)c4)CC3)ccc2c1=O | · | · | i | · | · | i
C[N+]1(CC(=O)c2cccc([N+](=O)[O-])c2)CCOCC1 | · | · | i | · | · | i
O=c1c2ccccc2nc(/C=C/c2cccc3ccccc23)n1-c1ccc(F)cc1F | · | · | i | · | · | i

Screening data deposited in PubChem BioAssay by National Center for Advancing Translational Sciences (NCATS).
